Laboratory results: PubChem BioAssay (Tox21)
Where “and” joins values, the source holds several entries; their conditions need not be identical. Equal values may be shown once. Calls of active or inactive are those of the source. Unless noted, calls come from the whole dose curve; as a rule, active = well fitted curve in the direction sought with a large enough effect in the repeat runs; inconclusive = weak or mixed curves; inactive = no such curve, though single readings can be large; an effect the other way counts as inactive or inconclusive.

Assays:
[1] = qHTS assay to identify small molecule antagonists of the glucocorticoid receptor (GR) signaling pathway - cell viability counter screen (AID 720693); note: nearly all actives have a fitted effect of over 55% in size; note: potency is the fitted concentration of half-maximal effect
[2] = qHTS assay for identifying genotoxic compounds that show differential cytotoxicity against isogenic chicken DT40 cell lines with known DNA damage response pathways - Rad54/Ku70 mutant cell line (AID 743015); note: nearly all actives have a fitted effect of over 60% in size; note: potency is the fitted concentration of half-maximal effect
[3] = qHTS assay to identify small molecule antagonists of the androgen receptor (AR) signaling pathway - cell viability counter screen (AID 743033; note: nearly all actives have a fitted effect of over 45% in size; note: potency is the fitted concentration of half-maximal effect)
[4] = target: Androgen receptor (Homo sapiens) (UniProt P10275); experiment: qHTS assay to identify small molecule agonists of the androgen receptor (AR) signaling pathway using the MDA cell line (AID 743040; note: nearly all actives have a fitted effect of over 20% in size)
Chain of Androgen receptor (Homo sapiens) (P10275 whole entry, looked up): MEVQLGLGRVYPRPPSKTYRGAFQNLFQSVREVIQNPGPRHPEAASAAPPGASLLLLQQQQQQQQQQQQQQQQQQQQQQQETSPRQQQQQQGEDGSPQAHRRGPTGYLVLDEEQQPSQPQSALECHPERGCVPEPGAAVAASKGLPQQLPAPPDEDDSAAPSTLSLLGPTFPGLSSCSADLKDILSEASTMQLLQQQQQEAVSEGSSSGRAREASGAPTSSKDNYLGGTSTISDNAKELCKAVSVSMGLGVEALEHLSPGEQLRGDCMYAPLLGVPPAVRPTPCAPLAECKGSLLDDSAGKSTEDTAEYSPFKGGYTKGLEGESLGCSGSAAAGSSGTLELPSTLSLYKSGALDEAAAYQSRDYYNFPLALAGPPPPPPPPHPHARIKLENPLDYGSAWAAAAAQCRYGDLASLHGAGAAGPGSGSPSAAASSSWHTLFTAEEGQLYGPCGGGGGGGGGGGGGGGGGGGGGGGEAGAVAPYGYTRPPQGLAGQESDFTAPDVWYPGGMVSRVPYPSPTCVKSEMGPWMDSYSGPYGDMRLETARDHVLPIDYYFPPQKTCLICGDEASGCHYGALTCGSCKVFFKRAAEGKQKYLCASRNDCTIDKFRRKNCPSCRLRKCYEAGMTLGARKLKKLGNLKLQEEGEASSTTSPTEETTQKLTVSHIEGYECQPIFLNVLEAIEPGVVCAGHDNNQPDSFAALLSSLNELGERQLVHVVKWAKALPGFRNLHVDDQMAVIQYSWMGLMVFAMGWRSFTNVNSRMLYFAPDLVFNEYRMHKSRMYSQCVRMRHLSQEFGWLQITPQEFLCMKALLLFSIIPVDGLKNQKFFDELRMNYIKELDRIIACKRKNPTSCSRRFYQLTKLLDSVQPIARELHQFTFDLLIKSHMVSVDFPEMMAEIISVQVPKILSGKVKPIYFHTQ
Procedure, shortened: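 Cell-based luciferase reporter: MDA-kb2, MMTV promoter (AR + GR response elements). 16 h compound exposure at 37C; ONE-Glo, 30 min RT, luminescence.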

[5] = target: Androgen receptor (Homo sapiens) (UniProt P10275); experiment: qHTS assay to identify small molecule antagonists of the androgen receptor (AR) signaling pathway using the MDA cell line (AID 743042; note: nearly all actives have a fitted effect of over 55% in size; note: potency is the fitted concentration of half-maximal effect)
Procedure, shortened: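 MDA-kb2 cells (human breast carcinoma, stably carrying an MMTV-luciferase reporter responsive to AR and GR) were plated at 3,000 cells/well and preincubated 5 hr at 37C, then given compound plus R1881 agonist for 16 h. ONE-Glo luminescence was read.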

[6] = qHTS assay to identify small molecule antagonists of the thyroid receptor (TR) signaling pathway - cell viability counter screen (AID 743064); note: nearly all actives have a fitted effect of over 50% in size; note: potency is the fitted concentration of half-maximal effect
Procedure, shortened: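 Fluorescence from CellTiter-Fluor, added after 23.5 h exposure at 37 °C, reported viability of GH3.TRE-Luc cells co-treated with compound and 1 nM T3. Measured in the same wells as the luciferase TR readout.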

[7] = qHTS assay to identify small molecule antagonists of the thyroid receptor (TR) signaling pathway (AID 743065); note: nearly all actives have a fitted effect of over 55% in size; note: potency is the fitted concentration of half-maximal effect
Procedure, shortened: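 GH3.TRE-Luc rat pituitary cells carrying two TR response elements driving luciferase were plated for 4 h, given compound plus 1 nM T3 (final), and incubated 23.5 h at 37 C. ONE-Glo luminescence measured reporter inhibition; CellTiter-Fluor fluorescence tracked cytotoxicity.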

[8] = tested on: thyroid hormone receptor (rat, GH3 cells); experiment: qHTS assay to identify small molecule agonists of the thyroid receptor (TR) signaling pathway (AID 743066; calls by dose curve)
[9] = qHTS assay to identify small molecule antagonists of the estrogen receptor alpha (ER-alpha) signaling pathway using the BG1 cell line - cell viability counter screen (AID 743081);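 note: compound given together with 17beta-estradiol as the ER stimulus; series mostly up to about 70 µM; nearly all actives have a fitted effect of over 45% in size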
Aromatase (Homo sapiens) = Aromatase (Homo sapiens) (UniProt P11511); experiment: qHTS assay to identify aromatase inhibitors (AID 743083); note: nearly all actives have a fitted effect of over 55% in size; note: potency is the fitted concentration of half-maximal effect
Chain of Aromatase (Homo sapiens) (P11511 whole entry, looked up): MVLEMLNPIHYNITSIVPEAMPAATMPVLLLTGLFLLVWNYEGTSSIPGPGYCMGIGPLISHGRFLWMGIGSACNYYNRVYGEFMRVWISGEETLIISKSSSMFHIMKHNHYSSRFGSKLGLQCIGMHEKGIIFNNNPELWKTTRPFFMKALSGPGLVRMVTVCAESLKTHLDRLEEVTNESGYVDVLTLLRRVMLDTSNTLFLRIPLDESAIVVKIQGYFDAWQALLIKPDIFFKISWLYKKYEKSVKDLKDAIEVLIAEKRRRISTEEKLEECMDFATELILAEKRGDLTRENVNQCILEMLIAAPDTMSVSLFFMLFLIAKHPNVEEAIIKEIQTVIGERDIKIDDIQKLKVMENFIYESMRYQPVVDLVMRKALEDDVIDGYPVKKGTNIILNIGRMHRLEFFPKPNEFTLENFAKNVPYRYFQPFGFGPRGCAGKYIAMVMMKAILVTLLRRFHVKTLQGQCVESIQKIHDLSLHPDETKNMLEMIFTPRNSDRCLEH

[10] = qHTS assay to identify aromatase inhibitors - cell viability counter screen (AID 743084); note: potency is the fitted concentration of half-maximal effect
[11] = qHTS assay for identifying genotoxic compounds that show differential cytotoxicity against isogenic chicken DT40 cell lines with known DNA damage response pathways - wild type cell line (AID 743012); note: nearly all actives have a fitted effect of over 60% in size; note: potency is the fitted concentration of half-maximal effect
Procedure, shortened: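 Viability of DNA repair-proficient chicken DT40 cells was assessed by CellTiter-Glo luminescence following 40 h compound exposure at 37 C/5% CO2.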

[12] = target: Estrogen receptor (Homo sapiens) (UniProt P03372); experiment: qHTS assay to identify small molecule antagonists of the estrogen receptor alpha (ER-alpha) signaling pathway (AID 743069; active = well fitted curve in the direction sought with a large enough effect in the signal ratio in the repeat runs, not every such curve was filed as active; inconclusive = weak or mixed curves, or effect the other way; inactive = no such curve, though single readings can be large or run the other way; the % refers to the signal ratio; note: potency is the fitted concentration of half-maximal effect)
Chain of Estrogen receptor (Homo sapiens) (P03372 whole entry, looked up): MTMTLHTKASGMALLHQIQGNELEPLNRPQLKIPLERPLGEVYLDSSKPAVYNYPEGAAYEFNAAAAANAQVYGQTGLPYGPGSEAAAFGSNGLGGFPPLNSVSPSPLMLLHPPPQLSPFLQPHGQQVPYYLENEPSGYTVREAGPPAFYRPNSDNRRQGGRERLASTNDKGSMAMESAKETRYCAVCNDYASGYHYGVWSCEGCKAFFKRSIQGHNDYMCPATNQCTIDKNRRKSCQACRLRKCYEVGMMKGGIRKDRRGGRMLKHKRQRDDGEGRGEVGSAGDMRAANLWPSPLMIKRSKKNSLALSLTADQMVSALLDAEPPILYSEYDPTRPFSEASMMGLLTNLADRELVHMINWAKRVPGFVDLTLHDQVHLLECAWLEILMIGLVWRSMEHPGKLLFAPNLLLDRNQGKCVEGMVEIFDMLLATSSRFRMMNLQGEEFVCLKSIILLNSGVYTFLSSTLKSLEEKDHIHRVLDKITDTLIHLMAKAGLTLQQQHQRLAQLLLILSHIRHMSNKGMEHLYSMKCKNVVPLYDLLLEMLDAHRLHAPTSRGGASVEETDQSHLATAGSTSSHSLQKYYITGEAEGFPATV
Procedure, shortened: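 A 17beta-estradiol challenge was applied right after compound transfer to ER-alpha-UAS-bla HEK293 cells previously kept in charcoal-stripped serum. Plates stood 18 hr at 37C and 5% CO2; fluorescence was read following 2 hr FRET substrate loading at room temperature.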

[13] = target: Estrogen receptor (Homo sapiens) (UniProt P03372); experiment: qHTS assay to identify small molecule agonists of the estrogen receptor alpha (ER-alpha) signaling pathway (AID 743075; calls by dose curve;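 note: HEK293 GripTite cells with ER-alpha and UAS-driven beta-lactamase reporter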; note: potency is the fitted concentration of half-maximal effect)
[14] = qHTS assay to identify small molecule antagonists of the estrogen receptor alpha (ER-alpha) signaling pathway using the BG1 cell line (AID 743080; calls by dose curve;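 note: BG1 cells stimulated with 17beta-estradiol alongside compound; nearly all actives have a fitted effect of over 25% in size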; note: potency is the fitted concentration of half-maximal effect)
Procedure, shortened: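 Endogenous full-length ER-alpha in BG1-Luc-4E2 cells drives a stably integrated 4×ERE luciferase gene; compounds were tested against 17beta-estradiol over 21.5 h, with luminescence and multiplexed viability fluorescence recorded.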

[15] = qHTS assay for identifying genotoxic compounds that show differential cytotoxicity against isogenic chicken DT40 cell lines with known DNA damage response pathways - Rev3 mutant cell line (AID 743014); note: nearly all actives have a fitted effect of over 55% in size; note: potency is the fitted concentration of half-maximal effect
[16] = qHTS assay to identify small molecule antagonists of the estrogen receptor alpha (ER-alpha) signaling pathway - cell viability counter screen (AID 743074; calls by dose curve;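 note: HEK293 cells carrying ER-alpha-UAS-bla reporter stimulated with 17beta-estradiol; nearly all actives have a fitted effect of over 45% in size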)
[17] = qHTS assay to identify small molecule antagonists of the androgen receptor (AR) signaling pathway using the MDA cell line - cell viability counter screen (AID 743041; note: nearly all actives have a fitted effect of over 45% in size)
Procedure, shortened: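 In this qHTS counter assay, fluorescence intensity after CellTiter-Fluor addition indicated viability of MDA-kb2 AR-luc cells given compounds and R1881 for 16 h at 37C.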

[18] = target: Estrogen receptor (Homo sapiens) (UniProt P03372); experiment: qHTS assay to identify small molecule agonists of the estrogen receptor alpha (ER-alpha) signaling pathway using the BG1 cell line (AID 743079); note: nearly all actives have a fitted effect of over 20% in size; note: potency is the fitted concentration of half-maximal effect
[19] = target: Androgen receptor (Homo sapiens) (UniProt P10275); experiment: qHTS assay to identify small molecule antagonists of the androgen receptor (AR) signaling pathway (AID 743035; active = well fitted inhibition curve with a large enough effect in the signal ratio in the repeat runs, not every such curve was filed as active; inconclusive = weak or mixed curves, or effect the other way; inactive = no such curve, though single readings can be large or run the other way; the % refers to the signal ratio)
Procedure, shortened: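 Reporter HEK293 cells were exposed to compounds and R1881 overnight (16 h, 37C); beta-lactamase activity was then quantified by FRET fluorescence.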

Measured: Potency

Cc1cc(C(C)(C)c2cc(C)c(O)c(C)c2)cc(C)c1O
inactive: [4] | [8] | [9]
active: [1] 42.2 µM | [2] 26.4 µM | [3] 26.6 µM | [5] 29.6 µM | [6] 23.5 µM | [7] 11.8 µM | Aromatase (Homo sapiens) 16.7 µM | [10] 26.4 µM

COc1cc(C=O)cc2c1[C@H](COC(N)=O)[C@]1(OC(C)=O)ON2C[C@H]2[C@@H]1N2C(C)=O
active: [1] 0.49 µM | [11] 0.0154 µM | [2] 0.0069 µM | [6] 0.864 µM | [7] 0.433 µM | [12] 5.49 µM [inconclusive] | [14] 0.217 µM | Aromatase (Homo sapiens) 3.44 µM
inactive: [8] | [13]

CC(C)(O)c1cnn2c(-c3ccc(F)c(-c4c(F)cccc4C#N)c3)cnc2n1
active: [15] 30.6 µM | [2] 21.7 µM | Aromatase (Homo sapiens) 54.5 µM
inactive: [1] | [3] | [4] | [5] | [8] | [16] | [9] | [10]

Cc1cc(C(F)(C(F)(F)F)C(F)(F)F)ccc1NC(=O)c1cccc(I)c1C(=O)NC(C)(C)CS(C)(=O)=O
inactive: [1] | [17] | [6] | [8] | [16] | [13] | [14] | [9] | Aromatase (Homo sapiens) | [10]
active: [15] 43.5 µM | [2] 30.8 µM | [7] 21.8 µM

CC(Cc1ccc(C(C)(C)C)cc1)CN1C[C@@H](C)O[C@@H](C)C1 (some centres not stated)
active: [15] 5.45 µM | [2] 4.86 µM
inactive: [1] | [17] | [6] | [8] | [16] | [9]

CCOC(=O)OC1=C(c2cc(C)ccc2C)C(=O)NC12CCC(OC)CC2 (configuration not stated)
inactive: [1] | [3] | [17] | [8] | [12] | [13] | [14] | [9] | Aromatase (Homo sapiens) | [10]
active: [15] 30.6 µM | [7] 54.4 µM

N#CSCSC#N
inactive: [4] | [16] | [9]
active: [1] 22.4 µM and 21.7 µM | [15] 1.98 µM and 1.91 µM | [2] 3.51 µM and 1.52 µM | [3] 22.4 µM and 24.3 µM | [5] 55.7 µM and 60.5 µM | [6] 2.79 µM and 4.28 µM | [7] 1.98 µM and 2.15 µM | Aromatase (Homo sapiens) 14 µM and 17.1 µM | [10] 12.5 µM and 17.1 µM

CC(=O)O[C@H]1CC[C@@]2(C)C(=CC[C@@H]3[C@@H]2CC[C@]2(C)C(=O)CC[C@@H]32)C1
active: [13] 811 nM [inconclusive] and 490 nM [inconclusive] | [18] 320 nM and 86.3 nM
inactive: [1] | [2] | [3] | [4] | [17] | [5] | [6] | [7] | [8] | [16] | [14] | [9] | Aromatase (Homo sapiens) | [10]

c1ccc2cc3c(cc2c1)-c1cccc2cccc-3c12
active: [14] 0.269 µM
inactive: [1] | [15] | [2] | [3] | [4] | [17] | [7] | [8] | [16] | [18] | Aromatase (Homo sapiens)

O=C(O)COc1nc(Cl)c(Cl)cc1Cl
inactive: [1] | [7] | [8] | [12] | [13] | [18] | [14] | [9] | Aromatase (Homo sapiens)
active: [15] 57.4 µM

c1ccc2c(c1)[nH]c1cnccc12
inactive: [1] | [11] | [3] | [17] | [6] | [8] | [16] | [13] | [18] | [14] | [9] | Aromatase (Homo sapiens) | [10]

Fc1cccc(Cl)c1CCl
inactive: [1] | [2] | [3] | [17] | [6] | [7] | [8] | [16] | [13] | [18] | [14] | [9] | Aromatase (Homo sapiens) | [10]

CCC(C)(C)C(=O)OC1=C(c2ccc(Cl)cc2Cl)C(=O)OC12CCCCC2
active: [7] 54.5 µM | [18] 54.5 µM
inactive: [1] | [3] | [4] | [17] | [5] | [8] | [16] | [13] | [9] | Aromatase (Homo sapiens) | [10]

Cc1c(Cl)c(=O)oc2cc(OP(=O)(OCCCl)OCCCl)ccc12
inactive: [1] | [3] | [7] | [8] | [12] | [16] | [13] | [18] | [14] | Aromatase (Homo sapiens)

CCOP(=S)(OCC)OC(Cl)C(Cl)(Cl)Cl (configuration not stated)
inactive: [1] | [2] | [6] | [8] | [16] | [9] | [10]

BrCBr
inactive: [1] | [3] | [17] | [6] | [7] | [8] | [12] | [16] | [13] | [18] | [14] | [9] | Aromatase (Homo sapiens) | [10]

Cc1ccc(OP(=O)(Oc2ccccc2)Oc2ccccc2)cc1
active: [18] 3.91 µM
inactive: [1] | [3] | [4] | [5] | [6] | [7] | [8] | [12] | [13] | [14] | [9] | Aromatase (Homo sapiens) | [10]

c1ccc(OCC2CO2)cc1 (configuration not stated)
inactive: [1] | [17] | [6] | [7] | [8] | [16] | [9] | Aromatase (Homo sapiens) | [10]

O=c1oc2ccccc2c(O)c1Cc1c(O)c2ccccc2oc1=O
active: [7] 11.4 µM
inactive: [11] | [15] | [2] | [3] | [19] | [4] | [5] | [6] | [8] | [9] | Aromatase (Homo sapiens) | [10]
